Assay [1] has as its target BDNF/NT-3 growth factors receptor (Homo sapiens) (UniProt Q16620). As to conditions: at 10 µM.
Assay [2] concerns the target T1, Tyrosine-protein kinase TXK (Homo sapiens) (UniProt P42681).
T1 sequence (whole entry): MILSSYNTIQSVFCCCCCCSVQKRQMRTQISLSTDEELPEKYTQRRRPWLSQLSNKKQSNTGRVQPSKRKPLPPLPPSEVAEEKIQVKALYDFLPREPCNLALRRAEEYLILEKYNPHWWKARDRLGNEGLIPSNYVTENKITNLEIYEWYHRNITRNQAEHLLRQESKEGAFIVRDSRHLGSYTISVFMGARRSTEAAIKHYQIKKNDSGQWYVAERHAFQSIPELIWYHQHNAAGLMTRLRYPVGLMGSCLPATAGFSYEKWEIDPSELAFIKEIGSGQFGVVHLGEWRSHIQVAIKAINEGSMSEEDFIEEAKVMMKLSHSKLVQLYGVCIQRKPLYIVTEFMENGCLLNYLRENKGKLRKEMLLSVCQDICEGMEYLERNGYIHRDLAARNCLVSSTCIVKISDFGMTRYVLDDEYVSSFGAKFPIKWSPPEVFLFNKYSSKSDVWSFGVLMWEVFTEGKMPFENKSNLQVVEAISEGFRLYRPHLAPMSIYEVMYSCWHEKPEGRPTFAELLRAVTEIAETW
As to conditions: at 1 µM.

For assay [3], the target named is T1, Tyrosine-protein kinase TXK (Homo sapiens). As to conditions: at 10 µM.
Assay [4] concerns the target T2, Serine/threonine-protein kinase ULK2 (Homo sapiens) (UniProt Q8IYT8).
T2 sequence (whole entry): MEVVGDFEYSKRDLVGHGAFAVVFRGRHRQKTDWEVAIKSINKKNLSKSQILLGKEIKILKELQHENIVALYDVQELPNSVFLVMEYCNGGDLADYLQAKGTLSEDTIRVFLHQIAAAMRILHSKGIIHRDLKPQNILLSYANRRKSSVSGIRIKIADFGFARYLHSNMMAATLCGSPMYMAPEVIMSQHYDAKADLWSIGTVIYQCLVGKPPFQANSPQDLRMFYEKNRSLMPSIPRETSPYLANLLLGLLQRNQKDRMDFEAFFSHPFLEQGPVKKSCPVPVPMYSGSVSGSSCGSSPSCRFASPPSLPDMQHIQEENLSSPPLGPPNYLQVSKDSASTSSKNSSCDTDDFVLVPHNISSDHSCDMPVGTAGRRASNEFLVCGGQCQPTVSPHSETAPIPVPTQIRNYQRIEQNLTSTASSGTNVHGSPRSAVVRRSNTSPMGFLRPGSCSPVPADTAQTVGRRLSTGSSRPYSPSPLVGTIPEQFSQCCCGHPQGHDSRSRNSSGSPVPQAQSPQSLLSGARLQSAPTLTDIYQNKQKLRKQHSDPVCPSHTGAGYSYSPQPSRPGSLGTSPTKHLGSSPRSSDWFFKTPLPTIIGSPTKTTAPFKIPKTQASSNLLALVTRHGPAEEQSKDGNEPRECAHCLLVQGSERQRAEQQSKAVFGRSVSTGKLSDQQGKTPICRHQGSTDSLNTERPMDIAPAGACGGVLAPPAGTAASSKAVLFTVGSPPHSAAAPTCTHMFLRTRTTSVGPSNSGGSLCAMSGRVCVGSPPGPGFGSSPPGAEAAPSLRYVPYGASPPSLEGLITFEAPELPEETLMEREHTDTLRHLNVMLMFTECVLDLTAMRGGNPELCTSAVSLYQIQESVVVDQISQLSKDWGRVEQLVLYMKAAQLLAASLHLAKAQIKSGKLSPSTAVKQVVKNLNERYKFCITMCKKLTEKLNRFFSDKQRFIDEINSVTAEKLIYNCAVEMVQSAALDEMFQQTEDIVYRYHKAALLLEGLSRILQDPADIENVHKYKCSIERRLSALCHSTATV
The settings on record: at 1 µM.

For assay [5], the target named is T2, Serine/threonine-protein kinase ULK2 (Homo sapiens). As to conditions: at 10 µM.
Assay [6] concerns the target T3, Serine/threonine-protein kinase ULK3 (Homo sapiens) (UniProt Q6PHR2).
T3 sequence (whole entry): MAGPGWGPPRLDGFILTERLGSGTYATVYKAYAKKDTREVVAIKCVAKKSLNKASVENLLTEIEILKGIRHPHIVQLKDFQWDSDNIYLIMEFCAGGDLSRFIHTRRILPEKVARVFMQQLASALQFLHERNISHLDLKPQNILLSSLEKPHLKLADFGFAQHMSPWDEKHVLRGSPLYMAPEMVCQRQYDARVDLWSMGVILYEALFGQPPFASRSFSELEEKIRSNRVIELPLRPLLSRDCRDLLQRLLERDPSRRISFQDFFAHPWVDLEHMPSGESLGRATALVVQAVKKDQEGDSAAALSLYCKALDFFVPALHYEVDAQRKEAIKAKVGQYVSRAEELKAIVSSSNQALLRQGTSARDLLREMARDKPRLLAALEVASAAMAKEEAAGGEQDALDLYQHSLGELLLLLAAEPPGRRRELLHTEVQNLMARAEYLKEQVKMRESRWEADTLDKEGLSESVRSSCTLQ
The settings on record: at 1 µM.

For assay [7], the target named is T3, Serine/threonine-protein kinase ULK3 (Homo sapiens). As to conditions: at 10 µM.
Assay [8] has as its target Serine/threonine-protein kinase VRK2 (Homo sapiens) (UniProt Q86Y07). As to conditions: at 1 µM.
For assay [9] the target is unchanged. The settings on record: at 10 µM.
The target of assay [10] is Serine/threonine-protein kinase WNK2 (Homo sapiens) (UniProt Q9Y3S1). The settings on record: at 1 µM.
Assay [11] has the same target. As to conditions: at 10 µM.
For assay [12], the target named is Serine/threonine-protein kinase WNK3 (Homo sapiens) (UniProt Q9BYP7). The settings on record: at 1 µM.
Assay [13] shares this target. The settings on record: at 10 µM.
For assay [14], the target named is Tyrosine-protein kinase Yes (Homo sapiens) (UniProt P07947). The settings on record: at 1 µM.
Assay [15] has the same target. As to conditions: at 10 µM.
The target in assay [16] is T4, Tyrosine-protein kinase ZAP-70 (Homo sapiens) (UniProt P43403).
T4 sequence (whole entry): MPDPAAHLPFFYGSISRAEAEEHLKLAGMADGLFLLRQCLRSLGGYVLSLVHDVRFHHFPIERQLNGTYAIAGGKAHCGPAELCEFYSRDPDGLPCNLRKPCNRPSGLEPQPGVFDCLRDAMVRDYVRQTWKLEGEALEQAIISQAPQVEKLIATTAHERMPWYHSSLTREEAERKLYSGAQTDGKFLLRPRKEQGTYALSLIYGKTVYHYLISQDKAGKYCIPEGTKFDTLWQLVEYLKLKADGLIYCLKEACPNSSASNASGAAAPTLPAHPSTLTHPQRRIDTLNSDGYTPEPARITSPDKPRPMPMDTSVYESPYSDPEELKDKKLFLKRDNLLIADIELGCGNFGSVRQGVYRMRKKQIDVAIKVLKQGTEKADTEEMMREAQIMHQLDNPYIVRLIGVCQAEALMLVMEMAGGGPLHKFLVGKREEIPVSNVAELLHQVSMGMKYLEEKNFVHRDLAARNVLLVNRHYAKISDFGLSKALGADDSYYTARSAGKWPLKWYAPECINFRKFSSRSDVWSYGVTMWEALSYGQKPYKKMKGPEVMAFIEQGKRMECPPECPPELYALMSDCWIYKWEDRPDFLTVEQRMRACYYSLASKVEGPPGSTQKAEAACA
As to conditions: at 1 µM.

Assay [17] concerns the target Death-associated protein kinase 3 (Homo sapiens) (UniProt O43293). The settings on record: at 1 µM.
For assay [18] the target is unchanged. As to conditions: at 10 µM.
In assay [19] the target is RAF proto-oncogene serine/threonine-protein kinase (Homo sapiens) (UniProt P04049). The settings on record: at 1 µM.
For assay [20] the target is unchanged. As to conditions: at 10 µM.

The results in this text go back to ChEMBL document CHEMBL2218924, “A broad activity screen in support of a chemogenomic map for kinase signalling research and drug discovery” (Biochem J, 2013).

Serine/threonine-protein kinase WNK2 (Homo sapiens), sequence (Q9Y3S1 whole entry): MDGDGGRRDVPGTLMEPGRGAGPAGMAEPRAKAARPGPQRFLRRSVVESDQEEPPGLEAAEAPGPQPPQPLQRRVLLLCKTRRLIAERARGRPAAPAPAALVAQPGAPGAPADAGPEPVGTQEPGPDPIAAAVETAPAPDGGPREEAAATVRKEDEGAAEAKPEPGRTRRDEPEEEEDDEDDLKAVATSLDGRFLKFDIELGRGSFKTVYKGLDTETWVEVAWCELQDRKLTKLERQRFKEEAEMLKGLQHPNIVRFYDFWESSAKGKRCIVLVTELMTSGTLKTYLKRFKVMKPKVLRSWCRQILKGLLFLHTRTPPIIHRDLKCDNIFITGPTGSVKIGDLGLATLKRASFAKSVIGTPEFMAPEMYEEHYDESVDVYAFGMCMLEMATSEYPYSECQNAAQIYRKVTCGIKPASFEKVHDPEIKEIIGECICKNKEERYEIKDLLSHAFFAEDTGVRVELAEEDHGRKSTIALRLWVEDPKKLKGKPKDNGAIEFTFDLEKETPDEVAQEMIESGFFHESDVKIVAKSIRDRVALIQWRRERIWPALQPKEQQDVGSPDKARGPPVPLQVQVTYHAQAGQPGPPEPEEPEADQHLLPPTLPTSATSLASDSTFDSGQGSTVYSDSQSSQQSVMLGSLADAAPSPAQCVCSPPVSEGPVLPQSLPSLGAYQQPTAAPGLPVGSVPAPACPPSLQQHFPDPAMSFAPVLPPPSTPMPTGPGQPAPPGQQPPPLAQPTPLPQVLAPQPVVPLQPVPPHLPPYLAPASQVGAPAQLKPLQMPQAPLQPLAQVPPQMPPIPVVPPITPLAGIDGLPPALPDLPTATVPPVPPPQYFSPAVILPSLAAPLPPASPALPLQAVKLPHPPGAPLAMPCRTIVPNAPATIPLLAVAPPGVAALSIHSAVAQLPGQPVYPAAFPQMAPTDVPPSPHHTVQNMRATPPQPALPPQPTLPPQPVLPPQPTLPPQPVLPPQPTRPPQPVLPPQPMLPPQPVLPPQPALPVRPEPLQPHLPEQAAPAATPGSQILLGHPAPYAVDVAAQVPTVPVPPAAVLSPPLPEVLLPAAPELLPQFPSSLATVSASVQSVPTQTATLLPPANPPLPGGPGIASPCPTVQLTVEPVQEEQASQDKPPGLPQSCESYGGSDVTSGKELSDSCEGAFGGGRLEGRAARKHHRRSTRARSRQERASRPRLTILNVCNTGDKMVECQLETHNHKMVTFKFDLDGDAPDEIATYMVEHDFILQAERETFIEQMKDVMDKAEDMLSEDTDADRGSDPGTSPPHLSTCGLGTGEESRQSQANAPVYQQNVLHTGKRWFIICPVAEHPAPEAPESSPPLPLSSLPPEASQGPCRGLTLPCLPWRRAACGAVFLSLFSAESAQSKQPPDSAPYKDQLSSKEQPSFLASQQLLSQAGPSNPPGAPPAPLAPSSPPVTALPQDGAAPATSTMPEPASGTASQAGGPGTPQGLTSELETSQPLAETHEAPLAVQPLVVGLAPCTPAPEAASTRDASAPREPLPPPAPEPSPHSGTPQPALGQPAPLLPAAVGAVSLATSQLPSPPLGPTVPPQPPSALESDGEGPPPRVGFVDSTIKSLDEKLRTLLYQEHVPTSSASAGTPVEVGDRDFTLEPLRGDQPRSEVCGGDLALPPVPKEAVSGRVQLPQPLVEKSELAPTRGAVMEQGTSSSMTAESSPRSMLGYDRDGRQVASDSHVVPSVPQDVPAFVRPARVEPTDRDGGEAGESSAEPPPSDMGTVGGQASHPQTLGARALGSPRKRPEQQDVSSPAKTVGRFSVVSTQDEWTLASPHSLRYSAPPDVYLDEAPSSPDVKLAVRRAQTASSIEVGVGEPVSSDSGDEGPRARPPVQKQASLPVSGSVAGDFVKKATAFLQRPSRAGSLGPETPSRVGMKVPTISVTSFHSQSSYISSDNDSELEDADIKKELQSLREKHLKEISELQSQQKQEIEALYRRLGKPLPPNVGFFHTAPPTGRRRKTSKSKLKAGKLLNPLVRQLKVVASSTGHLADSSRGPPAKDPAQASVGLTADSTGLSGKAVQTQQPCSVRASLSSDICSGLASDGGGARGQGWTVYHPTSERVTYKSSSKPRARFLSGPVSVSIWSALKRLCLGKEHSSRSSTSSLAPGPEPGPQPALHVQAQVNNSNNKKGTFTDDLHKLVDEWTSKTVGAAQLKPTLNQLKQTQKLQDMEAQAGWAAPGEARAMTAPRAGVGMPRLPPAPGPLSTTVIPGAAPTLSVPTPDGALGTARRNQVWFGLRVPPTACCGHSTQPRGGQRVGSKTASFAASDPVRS
Tyrosine-protein kinase Yes (Homo sapiens), sequence (P07947 2-543 limits assumed): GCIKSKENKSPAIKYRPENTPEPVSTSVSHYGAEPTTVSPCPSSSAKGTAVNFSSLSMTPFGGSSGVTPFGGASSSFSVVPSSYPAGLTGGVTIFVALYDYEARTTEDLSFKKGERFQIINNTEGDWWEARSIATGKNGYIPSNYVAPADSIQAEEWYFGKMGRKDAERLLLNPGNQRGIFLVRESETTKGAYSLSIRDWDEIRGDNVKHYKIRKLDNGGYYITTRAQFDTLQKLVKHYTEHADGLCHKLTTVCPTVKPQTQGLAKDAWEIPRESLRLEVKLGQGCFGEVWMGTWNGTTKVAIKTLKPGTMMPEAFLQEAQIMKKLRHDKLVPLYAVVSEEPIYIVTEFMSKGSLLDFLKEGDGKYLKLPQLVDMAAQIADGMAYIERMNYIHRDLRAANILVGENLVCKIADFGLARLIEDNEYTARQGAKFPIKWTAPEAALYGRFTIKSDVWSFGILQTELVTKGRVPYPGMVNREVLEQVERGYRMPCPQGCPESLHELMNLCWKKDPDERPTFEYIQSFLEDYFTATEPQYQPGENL
Serine/threonine-protein kinase VRK2 (Homo sapiens), sequence (Q86Y07 whole entry): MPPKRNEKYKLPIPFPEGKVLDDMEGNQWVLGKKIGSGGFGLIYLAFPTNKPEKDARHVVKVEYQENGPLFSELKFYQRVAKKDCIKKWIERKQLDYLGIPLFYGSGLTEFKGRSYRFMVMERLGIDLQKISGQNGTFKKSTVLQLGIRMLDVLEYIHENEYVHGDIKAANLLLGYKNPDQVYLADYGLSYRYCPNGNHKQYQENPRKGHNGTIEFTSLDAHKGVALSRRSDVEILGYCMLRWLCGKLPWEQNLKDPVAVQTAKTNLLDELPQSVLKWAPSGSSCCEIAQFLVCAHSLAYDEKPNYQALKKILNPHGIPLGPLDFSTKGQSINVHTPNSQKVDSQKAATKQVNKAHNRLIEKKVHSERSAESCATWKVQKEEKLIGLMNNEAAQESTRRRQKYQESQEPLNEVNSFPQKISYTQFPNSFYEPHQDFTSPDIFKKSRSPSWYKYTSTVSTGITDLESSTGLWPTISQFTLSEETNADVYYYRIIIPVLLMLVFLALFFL
BDNF/NT-3 growth factors receptor (Homo sapiens), sequence (Q16620 32-822 limits assumed): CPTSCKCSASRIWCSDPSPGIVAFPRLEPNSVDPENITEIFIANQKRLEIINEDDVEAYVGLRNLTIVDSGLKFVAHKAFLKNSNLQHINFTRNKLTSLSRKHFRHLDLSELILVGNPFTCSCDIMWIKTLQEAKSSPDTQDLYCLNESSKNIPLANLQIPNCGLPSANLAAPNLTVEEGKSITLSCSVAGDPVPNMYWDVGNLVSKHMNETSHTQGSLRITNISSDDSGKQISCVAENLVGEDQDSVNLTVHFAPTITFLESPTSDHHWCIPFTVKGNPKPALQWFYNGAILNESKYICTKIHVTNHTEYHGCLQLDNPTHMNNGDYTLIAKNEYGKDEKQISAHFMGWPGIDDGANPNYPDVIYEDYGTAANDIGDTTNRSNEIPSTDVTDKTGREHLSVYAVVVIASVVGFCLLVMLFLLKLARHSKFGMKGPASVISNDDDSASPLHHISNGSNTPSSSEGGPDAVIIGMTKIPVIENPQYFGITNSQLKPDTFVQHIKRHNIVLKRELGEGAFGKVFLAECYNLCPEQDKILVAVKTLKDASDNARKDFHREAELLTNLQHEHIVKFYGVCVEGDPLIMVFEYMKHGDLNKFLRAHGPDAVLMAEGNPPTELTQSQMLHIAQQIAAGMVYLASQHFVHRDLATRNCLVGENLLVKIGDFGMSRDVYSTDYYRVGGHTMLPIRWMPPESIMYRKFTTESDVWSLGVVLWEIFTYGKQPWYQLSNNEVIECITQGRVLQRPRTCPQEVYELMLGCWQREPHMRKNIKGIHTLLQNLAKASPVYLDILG
Death-associated protein kinase 3 (Homo sapiens), sequence (O43293 whole entry, looked up): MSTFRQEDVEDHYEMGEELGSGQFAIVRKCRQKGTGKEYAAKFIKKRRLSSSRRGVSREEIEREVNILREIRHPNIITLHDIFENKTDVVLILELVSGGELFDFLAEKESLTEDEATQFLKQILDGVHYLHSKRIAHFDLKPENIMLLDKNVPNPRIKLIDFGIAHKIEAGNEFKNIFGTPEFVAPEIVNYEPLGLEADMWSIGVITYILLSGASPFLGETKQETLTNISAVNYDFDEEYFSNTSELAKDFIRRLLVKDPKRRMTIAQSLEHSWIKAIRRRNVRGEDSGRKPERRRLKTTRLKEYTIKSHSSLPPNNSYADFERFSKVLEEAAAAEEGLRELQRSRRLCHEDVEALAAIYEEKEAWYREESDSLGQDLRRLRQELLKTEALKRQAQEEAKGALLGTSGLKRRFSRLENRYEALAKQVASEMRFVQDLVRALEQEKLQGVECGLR

For `CNc1cc2c(Nc3cccc(Br)c3)ncnc2cn1`, the residual activity (usually the signal under treatment as a percentage of the control signal) was determined as 21% in [1]; 98% in [2]; 64% in assay [3]; 103% in assay [4]; 95% in assay [5]; 103% in assay [6]. Moreover, the residual activity is 70% in assay [7]; 99% (inactive) in [8]; 91% in assay [9]; 105% (inactive) in [10]; 89% in [11]; 101% (inactive) in assay [12]. Further, the residual activity amounted to 91% in assay [13]; 67% in [14]; 45% in assay [15]; 99% in assay [16]; 84% in assay [17]; 88% in assay [18]. Besides, the figures for the residual activity in assay [19] and in assay [20] were 80% and 91%, respectively.

Turning to `COc1ccc(CNc2nc(N(CCO)CCO)nc3c2ncn3C(C)C)cc1`, the residual activity in assay [1] came to 96%; in assay [2], 87%; in [3], 89%; in [4], 97%; in assay [5] it was 97%; in [6], 81%. Also, the residual activity in assay [7] is 82%; in [8], 79% (inactive); in assay [9], 46%; in assay [10], 88% (inactive); in [11], 86%; in assay [12], 97% (inactive). The residual activity in assay [13] was 93%; in [14], 100%; in assay [15] it was 89%; in assay [16], 102%; in assay [17], 99%; in assay [18] it was 92%. The residual activity in assay [19] came out at 85%; in assay [20], 69%.

As to `Cc1ccc(NC2=CC(=O)c3sc(C)nc3C2=O)cc1`, the residual activity in assay [1] came out at 93%; in assay [2], 80%; in assay [3] it was 83%; in [4], 101%; in assay [5] it was 100%; in [6], 96%. Besides, the residual activity in [7] was 100%; in [8], 89% (inactive); in assay [9], 88%; in assay [10] it was 88% (inactive); in [11], 90%; in assay [12], 80% (inactive). In addition, the residual activity amounted to 95% in [13]; 118% in assay [14]; 105% in [15]; 113% in assay [16]; 95% in assay [17]; 82% in assay [18]. The residual activity in assay [19] is 84%; in assay [20], 87%.

`CC[n+]1c(/C=C/N(C)c2ccccc2)n(-c2ccccc2)c2ccc(-c3nc4ccccc4s3)cc21`: the residual activity in assay [1] was found to be 61%; in assay [2] it was 83%; in assay [3], 51%; in assay [4] it was 110%; in assay [5], 104%; in assay [6], 112%. Further, the residual activity in assay [7] is 97%; in assay [8], 110% (inactive); in assay [9] it was 99%; in [10], 96% (inactive); in assay [11] it was 35%; in assay [12], 100% (inactive). In addition, the residual activity in assay [13] is 44%; in assay [14], 105%; in assay [15], 100%; in [16], 117%; in assay [17] it was 100%; in [18], 73%. The residual activity came out at 105% in [19] and 98% in assay [20].

As for `O=C1NC(=O)c2c1c1c3ccccc3[nH]c1c1[nH]c3cc(Br)ccc3c21`, the residual activity in assay [1] was 42%; in [2] it was 89%; in assay [3], 72%; in assay [4] it was 108%; in assay [5] it was 95%; in assay [6], 88%. For the same compound, the residual activity in assay [7] was 86%; in assay [8], 95% (inactive); in assay [9], 90%; in assay [10], 96% (inactive); in [11], 85%; in assay [12], 85% (inactive). The residual activity in [13] was 82%; in assay [14], 95%; in [15], 88%; in assay [16], 95%; in [17], 102%; in assay [18], 91%. Moreover, the residual activity in assay [19] and in assay [20] was 82% each time.

As for `O=C(O)c1ccc2c3c1cccc3c(=O)n1c3ccccc3nc21`, the residual activity was 59% in [1]; 77% in [2]; 60% in assay [3]; 90% in assay [4]; 48% in assay [5]; 91% in [6]. Also, the residual activity was 70% in assay [7]; 105% (inactive) in [8]; 89% in assay [9]; 113% (inactive) in [10]; 106% in [11]; 111% (inactive) in [12]. For the same compound, the residual activity in assay [13] was found to be 97%; in [14] it was 118%; in assay [15], 103%; in assay [16] it was 113%; in [17], 60%; in assay [18] it was 14%. Besides, the residual activity in assay [19] worked out at 83%; in assay [20] it was 89%.
